Data published in ChEMBL document CHEMBL4513216, “Probing the Open Global Health Chemical Diversity Library for Multistage-Active Starting Points for Next-Generation Antimalarials” (ACS Infect Dis, 2020).
In all, about 69,000 compounds went through this assay and about 8,600 (12%) showed an effect of 50% or more. The list comes from a sample in which strong results are over-represented; it also holds similar structures and randomly drawn compounds.

tested on: Plasmodium berghei; test: Screen against P. berghei liver stage (PbLuc), transformed with Luciferase, at 10uM; assay type: functional, HepG2; conditions: tested at 10 uM

Compound	INHIBITION [%]
Cc1nc(C2(O)CCCNCC2)sc1CCOc1ccc(F)c(F)c1 (stereo not given)	46
CCc1nc(CCn2cc(-c3nccn3C)nn2)no1	23
Cc1c(CNC(=O)c2cn(CCC3CCCCN3)nn2)cnn1C (stereo not given)	-70.7
Cc1cccc(-n2ncc3c2CCCC3NCc2cnn(C)c2C)c1C (stereo not given)	33.4
COC(=O)CSCc1noc(-c2ccc(C)cc2)n1	91.3
Cc1ccccc1C(=O)N1CCC2(CCCN2CCN(C)C)CC1	-35.6
CN1CCN(C(CNC(=O)CCn2cccn2)c2cccs2)CC1 (stereo not given)	31.2
CC(=O)N1CCC2(CC1)CCN(C(=O)c1cccc(C(F)(F)F)c1)C2	55.5
COC(=O)c1ccc(N(C(=O)c2cccnc2C)C(C)C)c(C)c1	-4.63
Cc1n[nH]c(C)c1C1COCCN1C(=O)c1ccc(Cl)o1 (stereo not given)	-0.482
COc1cc(F)c(CN2CC[C@@](O)(C3CC3)[C@H](C)C2)cc1OC	-39.2
Oc1cc(C2CCCCN2Cc2ccsc2)nc(-c2ccncc2)n1 (stereo not given)	10.9
CC(C)N(CCNc1nc(C2CCCC2)nc2c1cnn2C)C(C)C	81.1
N#Cc1ccccc1OCCN1CCn2c(nnc2C2CC2)C1	39.5
CCC(C)(N)c1nc(=O)c(C)c(C)[nH]1 (stereo not given)	43.6
CC(C)C1CN(S(=O)(=O)N2CCCC2)CCCN1Cc1ccc(F)cc1 (stereo not given)	65.3
Cc1cnn(C2CCCN(C(=O)c3cccc4c3OCO4)C2)c1 (stereo not given)	56.6
Cc1nn(C)c(N2CCOCC2)c1CNC1COc2ccccc2C1 (stereo not given)	5.03
O=C(Cc1ccsc1)N1Cc2nc(CN3CCCCC3)oc2C1	31.5
O=C(c1cnccn1)N1CCN2C[C@H](OCc3ccccc3)C[C@H]2C1	11
CCCS(=O)(=O)N1CC(=O)N(Cc2ccccc2OC)CC(O)C1 (stereo not given)	41.1
CCc1c(O)nc2nc(N3CCOCC3)nn2c1C	11
CCOC(=O)C1CCN(C(=O)CN2CCCC2Cc2ccccc2)CC1 (stereo not given)	-4.93
CSCC(=O)N[C@H]1CC[C@H](Nc2nccc(-c3ccncc3)n2)C1	14.2
COc1ccc(CN2Cc3nnn(C)c3C(COCCN(C)C)C2)cc1 (stereo not given)	16.4
CCn1cc(CN2CCC(c3[nH]ncc3S(C)(=O)=O)C2)cn1 (stereo not given)	41.2
COCCN1CCC2(CC1)CC(c1cccnc1)C(=O)N2C (stereo not given)	26.5
Cc1nc2c(N3CCN(CCO)CC3)nc(N)nc2n1C	13.1
CN1CCC(CNC(=O)CCSc2ccc3c(c2)OCCO3)C1 (stereo not given)	28.5
COCCN1CCN(c2ccc3ccc(C(=O)NC4CC4)cn23)CC1	18.6
